# This is a sample that favours compounds with a hit; in the whole collection about 15% have one here.
# Sm TGR block: qHTS Assay for the Inhibitors of Schistosoma Mansoni Peroxiredoxins | Schistosoma mansoni thioredoxin glutathione reductase (TGR), Q962Y6 | purified TGR, DTNB reduction, TNB absorbance 405 nm | Potency, µM (highest dose often 114 µM), for inactives: at the highest dose activity change, negative = inhibition, most hits filed as inhibitors | actives 3% (n = 360,000) | AID 485364, 2010; further: potency means the concentration at half of the fitted maximal effect; on the % scale 0 is the no-effect control and ±100 the full control effect; nearly all actives have a fitted effect of over 60% in size
#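 Kinetic colorimetric format: TGR-catalysed, NADPH-driven DTNB reduction monitored via TNB absorbance. Enzyme dispensed at 20 nM; compound exposure 15 min at room temperature before reaction start.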
# HCMV antiviral: qHTS Assay for inhibitors of the human cytomegalovirus (HCMV) | HFF cells, HCMV-luciferase reporter, 72 h; stronger effect = lower value | activity change, negative = inhibition, % at 57.5 µM | actives 4.5% (n = 410,000); in the data active means activity change below about -60%; inconclusive means no clear call, values can overlap the other calls; inactive means above about -39%; further: on the % scale 0 is the no-effect control and ±100 the full control effect
#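 Screen run at 2 compound doses on HFFs infected with reporter HCMV, MOI 1 PFU/cell. Luciferase activity from cell lysates at 72 h post infection gave inhibition relative to buffer-only and Salinomycin wells.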
# Pf growth 96h: Primary qHTS for delayed death inhibitors of the malarial parasite plastid, 96 hour incubation; P. falciparum luciferase reporter growth, 96 h; Potency, µM (series often up to 28.7 µM), for inactives: at the top dose activity change, negative = inhibition, usual class: inhibitors; actives 6.9% (n = 320,000); AID 504834, 2011; further: potency means the concentration at half of the fitted maximal effect; on the % scale 0 is the no-effect control and ±100 the full control effect
#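 Erythrocytes infected with luciferase-expressing P. falciparum were dispensed at 2% hematocrit and 0.05% parasitemia (final), then incubated with compounds 96 hours at 37 C in 5% CO2. Luminescence after detection reagent addition reported growth.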
# SARS PLP yeast: qHTS of Yeast-based Assay for SARS-CoV PLP. S. cerevisiae expressing SARS-CoV PLpro, growth rescue. Potency, µM (series often up to 32.9 µM), for inactives: at the top dose activity, positive = growth rescue, usual class: activators. actives 0.19% (n = 330,000). AID 485353, 2010; calls by dose curve; further: potency means the concentration at half of the fitted maximal effect; 0% is about no effect; nearly all actives have a fitted effect of over 55% in size
# HCV inhibitor: qHTS Assay for Inhibitors of Hepatitis C Virus (HCV) | Huh7.5.1 HCVcc-Cre infection, luciferase reporter, 44 h | Potency, µM (titrated, usually from 41.8 µM), inactives show top-dose activity change, negative = inhibition, usual class: inhibitors | actives 3.4% (n = 340,000) | AID 651820, 2012; further: potency means the concentration at half of the fitted maximal effect; on the % scale 0 is the no-effect control and ±100 the full control effect
#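 After 44 h co-culture of compound, cells and HCVcc-Cre (~0.5 moi), substrate is added for 15 min at room temperature and luciferase measured over 15 sec. Cells were seeded at 1,000/well and pre-cultured 4 h.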
# Pf growth 48h: Primary qHTS for delayed death inhibitors of the malarial parasite plastid, 48 hour incubation. AID 504832, 2011. P. falciparum luciferase growth in erythrocytes, 48 h. actives 5.9% (n = 310,000). Potency, µM (top dose mostly 28.7 µM), without a hit: at the top dose activity change, negative = inhibition, actives largely listed as inhibitors; further: potency means the concentration at half of the fitted maximal effect; on the % scale 0 is the no-effect control and ±100 the full control effect
#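 Read-out is firefly luciferase luminescence from an integrated reporter in P. falciparum, so falling signal marks reduced parasite growth. Infected erythrocytes were at 2% hematocrit and 0.1% parasitemia (final) in Albumax-supplemented RPMI 1640.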
# * hit, by the source's call; u = inconclusive; x = not tested or not shown; [ ] = dose if it differs, or a comment. Unless noted, the call rests on the fitted dose curve; in most records, active means well fitted curve in the direction sought with a large enough effect; inconclusive means small, poorly fitted or top-dose-only effect, or another doubt; inactive means no such curve, though single readings can be large; an effect the other way counts as inactive or inconclusive.
SMILES,Sm TGR block,HCMV antiviral,Pf growth 96h,SARS PLP yeast,HCV inhibitor,Pf growth 48h
CCOC(=O)c1c(C)oc2ccc(N(C(=O)Oc3ccccc3)S(=O)(=O)c3ccc(CC)cc3)cc12,10%,6,x,x,x,x
Cc1c(C(=O)c2ccc(Cl)cc2Cl)cnc2cc3c(cc12)OCO3,-3%,9,13µM*,-20%,10µM*,8.3µM*
CC(=O)CSc1ncnc2sc3c(c12)CCCC3,-13%[57.1 µM],6,34%,-2%,10µM*,18%
C=CCn1c(SCC(=O)NCC2CCCO2)nc2scc(-c3ccco3)c2c1=O (centres undefined),7.9µM*,13,x,u,u,u
O=C(CCNC(=O)c1ccccc1Cl)NCCCSc1ccccc1,-11%,-4,-14%,14%,-18%,7%
CC(=O)N1[C@@H]2Cn3c(ccc(-c4ccccc4F)c3=O)[C@H]1[C@@H](C(=O)N1CCOCC1)[C@@H]2CO,x,-19,x,x,x,x
CCOC(=O)C(=O)NCc1ccc(/C=C2/N=C(C)C(C(=O)OCC)=C2O)o1,32µM*,-15,12%,1%,8%,22%
CCOC(=O)c1ccc(NC(=O)C2CCCN(c3ncnc4onc(C)c34)C2)cc1 (centres undefined),-1%,-75*,x,x,x,x
COc1ccc(NC(=O)CSCC(=O)Nc2cc(Cl)ccc2N2CCCC2)cc1,-14%,0,4%,-6%,u,-21%
COc1ccccc1NS(=O)(=O)c1ccc(C(=O)NCC(c2ccco2)N2CCCCC2)cc1 (centres undefined),x,0,x,x,-17%,x
COc1ccc(NC(=O)c2ccccc2)cc1NS(=O)(=O)c1ccc(F)cc1,1%,-21,-19%,-4%,4%,3%
CCOC(COC(=O)c1ccccc1C(=O)O)c1ccccc1 (centres undefined),x,-12,x,x,x,x
COc1ccc(C(=O)NCc2nnc(SC)n2Cc2ccccc2)cc1,11%,-17,24%,0%,-7%,-12%
COc1ccc(CC(=O)NCCc2csc(-c3cccc(C)c3)n2)cc1,9%,5,x,x,x,x
CC1=C(C(=O)Nc2ccccc2C(=O)N2CCN(c3ccccc3)CC2)SCCO1,x,26,x,x,x,x
CCOc1ccccc1CNC(=O)c1cc2occc2n1C,u,-31,64%,2%,-13%,-24%
CCCOC(=O)c1ccc(NC(=O)Cn2nnc3sc4c(c3c2=O)CCC(C(C)(C)C)C4)cc1 (centres undefined),10%,-16,x,x,x,x
CCN(CC)c1ccc(N=Cc2c(O)n(Cc3ccco3)c(=O)[nH]c2=O)cc1,-27%,-9,u,0%,10%,12µM*
CCN1C(C(=O)c2ccccc2)=C(OC(=O)COc2ccc(OC)cc2)c2ccccc2S1(=O)=O,11µM*,u,x,x,x,x
CC(=O)N1CCC2(CC1)OC(=O)C(C)=C2C(=O)Nc1cccc(Cl)c1C,1%,0,x,x,x,x
Cc1ccc(C(=O)Nc2ccccc2C(N)=O)o1,0%,29,x,x,7%,73%
Cc1cc(C)nc(NC(=O)c2c(Cl)cccc2Cl)n1,3%,13,42%,0%,-5%,44%
COC(=O)CN1C(C(=O)c2ccccc2)=C(OC(=O)c2ccc(F)cc2)c2ccccc2S1(=O)=O,-13%,-11,x,x,x,x
O=C(O)/C=C/C(=O)c1ccc2c(c1)NC(=O)CO2,1µM*,-18,3.3µM*,0%,9%,1.9µM*
Cc1ccc(C(C2=C(O)CC(C)(C)CC2=O)C2C(=O)CC(C)(C)CC2=O)s1 (centres undefined),u,-9,49%,-3%,10%,16%
SMILES,Sm TGR block,HCMV antiviral,Pf growth 96h,SARS PLP yeast,HCV inhibitor,Pf growth 48h
O=C(/C=C/c1ccccc1)N1CC2ON=C(c3c(F)cccc3Cl)C2C1 (centres undefined),x,-8,x,x,x,x
COc1ccc(C(c2c(C)[nH]n(-c3ccccc3)c2=O)c2c(C)[nH]n(-c3ccccc3)c2=O)cc1OC,1%,-11,u,13µM*,4%,7%
CCOC(=O)CN(c1sc(C)c(C)c1C(=O)OCC)S(=O)(=O)c1ccc(C)cc1,x,-65*,x,x,x,x
Cc1nc2nc(SCC(=O)NCCCN3CCCCCC3)nn2c(C)c1Cc1ccccc1,0%,-65*,-29%,0%,-25%,0%
COc1ccc(C(c2nnnn2Cc2cccs2)N2CCN(c3ccccc3F)CC2)cc1OC (centres undefined),-9%,-14,x,1%,14%,2.3µM*
COc1ccc(S(=O)(=O)Nc2ccccc2)cc1,x,2,x,x,4%,x
COc1cc(/C=N/NC(=O)Cc2ccccc2)ccc1Oc1ccc([N+](=O)[O-])cc1[N+](=O)[O-],1%,-62*,-2%,-21%,14µM*,-28%
O=C1CC(N2CCCCCC2)C(=O)N1c1ccc(F)cc1 (centres undefined),10µM*,-11,14%,-5%,17%,4%
COc1ccccc1C1CC(c2ccc(Cl)cc2)Nc2ncnn21 (centres undefined),1%,17,-1%,1%,9%,13µM*
CCCCN(C)CCOc1ccccc1OCC,5%,-19,u,-3%,-3%,11%
CCOC(=O)c1ccc(NC(=S)N(CCCN(CC)CC)Cc2ccco2)cc1,5%,-4,15µM*,-2%,u,u
CC(C)CN1CCN(Cc2cccn2-c2ccccn2)CC1CCO (centres undefined),-14%,-31,8.3µM*,1%,7%,55%
CCn1cc(C(=O)NC(=S)Nc2ccccc2Br)cn1,79µM*,14,44%,16%,u,88%
CSc1nc(NCc2ccco2)c2ccccc2n1,8%,u,-32%,-13%,-26%,x
CCn1c(CNS(=O)(=O)c2ccc(Br)cc2)nnc1SC,3.5µM*,58,17%,1%,19%,106%
Cc1ccc(F)cc1C(=O)N1CCCCC1c1cc(C(=O)Nc2ccncc2)no1 (centres undefined),x,-16,x,x,x,x
CCN1CCN(C2=C(NS(=O)(=O)c3ccc(NC(C)=O)cc3)C(=O)c3ccccc3C2=O)CC1,u,-17,10µM*,-2%,u,u
O=C1NC(=O)C2(CCCc3c([N+](=O)[O-])cccc32)N1 (centres undefined),x,3,x,x,x,x
CC(C)(C)CN1CCC(Oc2cccc(C(=O)N3CCNC(=O)C3(C)C)c2)CC1,0%,8,12µM*,3%,-6%,11%
COc1ccc(C(=O)Nc2ccc3oc(-c4cc(Cl)ccc4Cl)nc3c2)cc1Br,-4%,-3,x,x,x,x
